The values that follow come from PubChem BioAssay (Tox21).

Values joined by “and” are separate entries in the source; they are usually repeats but may differ in a detail not shown here. Identical values can stand only once. Results filed as inconclusive are left out. A structure can be active in one record and inactive in another. Active and inactive are the calls of the source. Unless noted, calls follow the shape of the dose curve; as a rule, active = well fitted curve in the direction sought with a large enough effect in the repeat runs; inconclusive = weak or mixed curves; inactive = no such curve, though single readings can be large; an effect the other way counts as inactive or inconclusive.

The target of test [1] is Progesterone receptor (Homo sapiens) (UniProt P06401). Nature of the test: qHTS assay to identify small molecule antagonists of the progesterone receptor (PR) signaling pathway (AID 1346795; active = well fitted inhibition curve with a large enough effect in the signal ratio in the repeat runs, not every such curve was filed as active; the % refers to the signal ratio; also: potency is read from the fitted curve at half-maximal effect). Summed up:
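Fluorescence intensity measured 2 hr after adding beta-lactamase FRET substrate to PR-UAS-bla HEK293T cells that had been co-treated 16 hr with compound and 1 nM R5020 (final concentration) in 2% charcoal-stripped FBS.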

Test [2] can be described thus: qHTS assay to identify small molecule antagonists of the progesterone receptor (PR) signaling pathway - cell viability counter screen (AID 1346798). Also: nearly all actives have a fitted effect of over 50% in size. Also: potency is read from the fitted curve at half-maximal effect. The gist of the method:
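CellTiter-Glo luminescence; PR-UAS-bla HEK293T, 3,000 cells/well; compound + R5020, 16 hr, 37C/5% CO2; 30 min RT before read.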

Test [3] is described as follows: qHTS assay to identify small molecule agonists of the progesterone receptor (PR) signaling pathway - cell viability counter screen (AID 1346799; calls by dose curve; also: nearly all actives have a fitted effect of over 45% in size; also: potency is read from the fitted curve at half-maximal effect). Summed up: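 In parallel with the beta-lactamase readout, cytotoxicity toward PR-UAS-bla HEK293T cells was measured by CellTiter-Glo luminescence following 16 hr compound incubation in 2% charcoal-stripped FBS medium.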

The nature of test [4]: qHTS assay to identify small molecule antagonists of the TGF-beta/Smad signaling pathway - cell viability counter screen (AID 1346824). Also: nearly all actives have a fitted effect of over 50% in size. The gist of the method:
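SBE-bla HEK 293T cells, incubated overnight, then compound plus 0.25 ng/mL TGF-beta1 (stock added) for 5 hr at 37 C. Viability was read in the same wells by CellTiter-Glo luminescence after 30 min at room temperature.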

A short description of test [5]: qHTS assay to identify small molecule agonists of the TGF-beta/Smad signaling pathway - cell viability counter screen (AID 1346829). Also: top concentration of the series differs between compounds; nearly all actives have a fitted effect of over 45% in size. Summed up:
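Here the cytotoxicity of library compounds is measured in SBE-bla HEK 293T cells treated for 5 hr, using CellTiter-Glo added to wells already read for the beta-lactamase reporter.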
(In general: qHTS replaces the single test concentration by a dilution series.)

A short description of test [6]: qHTS assay to identify small molecule agonists of the TGF-beta/Smad signaling pathway (AID 1346859; active = well fitted activation curve with a large enough effect in the signal ratio in the repeat runs, not every such curve was filed as active; the % refers to the signal ratio; also: series mostly up to about 77 µM). Summed up: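 After overnight seeding, SBE-bla HEK 293T cells are dosed with compounds in DMSO and kept 5 hr at 37 C, 5% CO2. LiveBLAzer-type FRET substrate is then applied for 2 hr at room temperature.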
Test [7] is described as follows: Human pregnane X receptor (PXR) small molecule agonists, qHTS cell viability counter screen (AID 1346977). Also: nearly all actives have a fitted effect of over 50% in size. Also: potency is read from the fitted curve at half-maximal effect. Summed up: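 Viability counter screen: CellTiter-Fluor signal in PXR-Luc HepG2 cells, 24hr compound exposure, 37C, 5% CO2.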
Test [8] is described as follows: Caspase-3/7 induction in HepG2 cells by small molecules, qHTS assay (AID 1346978). Also: nearly all actives have a fitted effect of over 15% in size. Also: potency is read from the fitted curve at half-maximal effect. The gist of the method:
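Wild-type HepG2 cells, 2,000/well, settled 5 hr at 37 C and 5% CO2, then compound-treated for 17 hr; caspase-3/7 activity read by luminescent Caspase-Glo 3/7 after 30 min at room temperature.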

The nature of test [9]: Caspase-3/7 induction in CHO-K1 cells by small molecules, qHTS cell viability counter screen (AID 1346979). Also: nearly all actives have a fitted effect of over 35% in size. Also: potency is read from the fitted curve at half-maximal effect. Summed up:
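Viability readout by fluorescence (CellTiter-Fluor) on wild-type CHO-K1 cells exposed for 16hr at 37C and 5% CO2 to compounds delivered in DMSO; reagent incubated 1hr before reading.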

The nature of test [10]: Caspase-3/7 induction in CHO-K1 cells by small molecules, qHTS assay (AID 1346980). Also: nearly all actives have a fitted effect of over 15% in size. Summed up: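 Wild-type CHO-K1 cells exposed to compounds for 17hr at 37 C, 5% CO2. Caspase-3/7 activity then measured by Caspase-Glo 3/7 luminescence after 30min at room temperature.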
The nature of test [11]: Caspase-3/7 induction in HepG2 cells by small molecules, qHTS cell viability counter screen (AID 1346981). Also: nearly all actives have a fitted effect of over 30% in size. Also: potency is read from the fitted curve at half-maximal effect. The gist of the method:
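Wild-type HepG2 cells (2,000/well) were allowed to settle for 5 hr at 37 C, 5% CO2, then dosed with compounds in DMSO by pin transfer. After 16 hr at 37 C, CellTiter-Fluor was added and fluorescence read 1 hr later.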

Test [12] addresses Cytochrome P450 2D6 (Homo sapiens) (UniProt P10635). Nature of the test: Cytochrome P450 Family 2 Subfamily D Member 6 (CYP2D6) small molecule antagonists: luciferase reporter qHTS assay (AID 1671196). Also: nearly all actives have a fitted effect of over 50% in size. Also: potency is read from the fitted curve at half-maximal effect. Summed up:
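CYP2D6 enzyme–substrate mix was held with compound for 10 min at room temperature, then NADPH regeneration solution was added and the reaction ran 1 h at room temperature. Luciferin product was detected by luminescence after 20 min with detection reagent.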
Background: Reporter assays use an easily measured gene product as a stand-in for the process of interest.

In test [13] the target is Cytochrome P450 2C19 (Homo sapiens) (UniProt P33261). Put plainly: Cytochrome P450 Family 2 Subfamily C Member 19 (CYP2C19) small molecule antagonists: luciferase reporter qHTS assay (AID 1671197). Also: nearly all actives have a fitted effect of over 65% in size. Also: potency is read from the fitted curve at half-maximal effect. Summed up: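 Light output is proportional to CYP2C19 activity: proluciferin substrate is converted to luciferin, then detected by a luciferin detection reagent that also stops the 1 h, 37C NADPH-driven reaction. Ketoconazole serves as positive control.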

The target of test [14] is Cytochrome P450 2C9 (Homo sapiens) (UniProt P11712). Nature of the test: Cytochrome P450 Family 2 Subfamily C Member 9 (CYP2C9) small molecule antagonists: luciferase reporter qHTS assay (AID 1671198). Also: nearly all actives have a fitted effect of over 50% in size. Also: potency is read from the fitted curve at half-maximal effect. Summed up:
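P450-Glo proluciferin substrate with CYP2C9 enzyme; 10 min RT preincubation, then NADPH regeneration 1 h at 37C; luciferin detection reagent 20 min RT, luminescence in relative luminescence units.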

The target of test [15] is Thyrotropin-releasing hormone receptor (Homo sapiens) (UniProt P34981). Nature of the test: qHTS assay to identify small molecule antagonists of the thyrotropin-releasing hormone receptor (TRHR) signaling pathway (AID 1346877; active = well fitted inhibition curve with a large enough effect in the repeat runs, not every such curve was filed as active; also: series mostly up to about 51 µM). The gist of the method:
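TRHR-expressing HEK293 cells were seeded, cultured 18 h at 37 °C, then loaded with calcium dye for 2 h. Compounds were pre-incubated 5 min at room temperature before 1 nM TRH (final) was added, and kinetic fluorescence was recorded for 3 min.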

Test [16] shares this target. Put plainly: qHTS assay to identify small molecule agonists of the thyrotropin-releasing hormone receptor (TRHR) signaling pathway (AID 1346891; calls by dose curve; also: series mostly up to about 58 µM). Summed up: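 Compounds were tested as agonists at 15 concentrations, in triplicate, on TRHR-Hek293 cells; calcium-sensitive dye fluorescence was recorded for 3 min following addition.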
Test [17] addresses Nuclear receptor subfamily 1 group I member 2 (Homo sapiens) (UniProt O75469). Put plainly: CYP3A4 induction through human pregnane X receptor (PXR) by small molecules, qHTS assay (AID 1346984). Also: nearly all actives have a fitted effect of over 40% in size. Summed up:
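DPX-2 cells (HepG2 co-transfected with PXR and CYP3A4 promoter-luciferase) treated with compounds 24 h at 37C; luciferin-IPA CYP3A4 substrate 3uM final added for 3 h, then One-Glo; luminescence read. qHTS format.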

Test [18] has the same target. Put plainly: Human pregnane X receptor (PXR) activation by small molecules, qHTS assay (AID 1346985). Also: nearly all actives have a fitted effect of over 40% in size. The gist of the method:
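DPX-2 cells (HepG2 co-transfected with a PXR response element and a CYP3A4-promoter luciferase construct) were seeded at 2,000 per well, rested 5 hr at 37C, then exposed to DMSO-dissolved compounds for 24 hr. Activation was read as luciferase luminescence.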

Test [19] has the same target. Nature of the test: Human pregnane X receptor (PXR) small molecule agonists, qHTS assay (AID 1346982). Also: nearly all actives have a fitted effect of over 35% in size. Also: potency is read from the fitted curve at half-maximal effect. Summed up: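 PXR-Luc HepG2 cells (CYP3A4 promoter-driven luciferase) were seeded in medium with 5% charcoal-stripped FBS, left 5 hr at 37 C, then exposed to compounds in DMSO for 24 hr. Luminescence was read after ONE-Glo addition.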

Cytochrome P450 2C9 (Homo sapiens), sequence (P11712 whole entry, looked up): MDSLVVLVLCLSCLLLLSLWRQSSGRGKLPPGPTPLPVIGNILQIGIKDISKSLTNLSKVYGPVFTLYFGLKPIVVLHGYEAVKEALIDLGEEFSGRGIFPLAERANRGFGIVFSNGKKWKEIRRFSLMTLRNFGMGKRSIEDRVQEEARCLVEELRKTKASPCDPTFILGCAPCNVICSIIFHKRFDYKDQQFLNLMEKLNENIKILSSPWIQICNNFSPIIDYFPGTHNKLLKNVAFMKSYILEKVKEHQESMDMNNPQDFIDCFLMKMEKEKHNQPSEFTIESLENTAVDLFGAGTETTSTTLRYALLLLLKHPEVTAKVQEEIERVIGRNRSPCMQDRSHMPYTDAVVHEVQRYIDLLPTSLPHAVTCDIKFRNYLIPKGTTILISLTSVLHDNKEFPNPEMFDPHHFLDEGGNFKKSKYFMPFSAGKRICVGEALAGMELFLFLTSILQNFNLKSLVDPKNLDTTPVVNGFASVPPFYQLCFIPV
Thyrotropin-releasing hormone receptor (Homo sapiens), sequence (P34981 whole entry, looked up): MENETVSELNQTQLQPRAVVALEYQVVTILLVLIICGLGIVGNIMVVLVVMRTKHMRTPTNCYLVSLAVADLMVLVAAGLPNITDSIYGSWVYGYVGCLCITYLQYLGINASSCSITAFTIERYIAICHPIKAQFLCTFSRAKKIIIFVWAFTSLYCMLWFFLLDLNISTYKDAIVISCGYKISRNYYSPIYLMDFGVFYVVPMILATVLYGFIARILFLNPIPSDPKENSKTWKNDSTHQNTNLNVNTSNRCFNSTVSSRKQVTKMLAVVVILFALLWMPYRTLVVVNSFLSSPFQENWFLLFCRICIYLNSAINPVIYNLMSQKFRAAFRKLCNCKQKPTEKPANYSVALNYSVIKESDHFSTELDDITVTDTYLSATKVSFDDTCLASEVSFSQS
Progesterone receptor (Homo sapiens), sequence (P06401 whole entry, looked up): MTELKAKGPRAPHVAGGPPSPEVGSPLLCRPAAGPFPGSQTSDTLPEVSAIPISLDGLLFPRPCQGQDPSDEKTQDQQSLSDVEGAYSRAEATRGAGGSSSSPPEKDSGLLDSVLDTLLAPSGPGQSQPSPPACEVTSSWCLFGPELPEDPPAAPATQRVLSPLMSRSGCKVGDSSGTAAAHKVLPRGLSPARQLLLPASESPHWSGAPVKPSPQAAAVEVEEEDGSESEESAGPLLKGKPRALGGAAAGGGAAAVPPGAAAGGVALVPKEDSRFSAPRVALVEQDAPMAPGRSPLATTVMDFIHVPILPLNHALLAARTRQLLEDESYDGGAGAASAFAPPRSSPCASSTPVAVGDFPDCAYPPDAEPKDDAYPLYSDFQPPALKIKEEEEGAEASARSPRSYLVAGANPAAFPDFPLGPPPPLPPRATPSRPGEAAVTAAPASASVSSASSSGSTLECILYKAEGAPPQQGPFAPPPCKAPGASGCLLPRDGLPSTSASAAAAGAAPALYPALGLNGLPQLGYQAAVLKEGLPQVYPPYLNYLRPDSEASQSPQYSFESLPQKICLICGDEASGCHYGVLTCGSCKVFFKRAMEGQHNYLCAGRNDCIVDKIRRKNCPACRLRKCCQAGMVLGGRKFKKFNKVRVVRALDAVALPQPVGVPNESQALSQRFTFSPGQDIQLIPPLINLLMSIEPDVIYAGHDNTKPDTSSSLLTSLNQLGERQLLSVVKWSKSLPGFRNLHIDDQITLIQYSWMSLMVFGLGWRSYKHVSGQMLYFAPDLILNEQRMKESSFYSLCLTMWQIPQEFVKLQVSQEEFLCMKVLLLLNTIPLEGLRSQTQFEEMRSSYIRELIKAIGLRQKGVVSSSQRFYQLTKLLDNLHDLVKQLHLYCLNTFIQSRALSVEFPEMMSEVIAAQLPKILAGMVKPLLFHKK
Nuclear receptor subfamily 1 group I member 2 (Homo sapiens), sequence (O75469 whole entry, looked up): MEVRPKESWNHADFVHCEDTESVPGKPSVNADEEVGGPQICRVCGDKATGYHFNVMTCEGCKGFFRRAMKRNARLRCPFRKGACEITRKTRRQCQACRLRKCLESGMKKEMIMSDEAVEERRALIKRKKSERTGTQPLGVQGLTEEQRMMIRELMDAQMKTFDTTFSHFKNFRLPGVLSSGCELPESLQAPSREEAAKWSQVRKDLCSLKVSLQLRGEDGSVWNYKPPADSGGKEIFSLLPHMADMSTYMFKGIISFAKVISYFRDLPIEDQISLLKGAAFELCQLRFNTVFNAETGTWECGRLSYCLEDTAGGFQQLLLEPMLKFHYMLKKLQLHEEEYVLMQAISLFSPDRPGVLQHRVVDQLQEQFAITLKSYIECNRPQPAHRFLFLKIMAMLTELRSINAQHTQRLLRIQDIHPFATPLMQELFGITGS
Cytochrome P450 2C19 (Homo sapiens), sequence (P33261 whole entry, looked up): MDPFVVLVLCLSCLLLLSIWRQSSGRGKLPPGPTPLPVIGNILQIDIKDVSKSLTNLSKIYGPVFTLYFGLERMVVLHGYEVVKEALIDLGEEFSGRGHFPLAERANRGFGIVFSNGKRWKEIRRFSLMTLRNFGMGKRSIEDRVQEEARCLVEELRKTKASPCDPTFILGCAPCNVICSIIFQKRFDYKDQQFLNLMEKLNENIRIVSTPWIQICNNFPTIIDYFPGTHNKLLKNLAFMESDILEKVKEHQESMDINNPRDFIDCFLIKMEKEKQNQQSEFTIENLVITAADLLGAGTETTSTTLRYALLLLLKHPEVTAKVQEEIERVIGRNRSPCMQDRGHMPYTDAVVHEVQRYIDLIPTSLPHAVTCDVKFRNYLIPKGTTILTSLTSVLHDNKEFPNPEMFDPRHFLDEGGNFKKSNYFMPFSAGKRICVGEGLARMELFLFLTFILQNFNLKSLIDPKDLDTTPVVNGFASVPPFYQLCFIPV
Cytochrome P450 2D6 (Homo sapiens), sequence (P10635 whole entry, looked up): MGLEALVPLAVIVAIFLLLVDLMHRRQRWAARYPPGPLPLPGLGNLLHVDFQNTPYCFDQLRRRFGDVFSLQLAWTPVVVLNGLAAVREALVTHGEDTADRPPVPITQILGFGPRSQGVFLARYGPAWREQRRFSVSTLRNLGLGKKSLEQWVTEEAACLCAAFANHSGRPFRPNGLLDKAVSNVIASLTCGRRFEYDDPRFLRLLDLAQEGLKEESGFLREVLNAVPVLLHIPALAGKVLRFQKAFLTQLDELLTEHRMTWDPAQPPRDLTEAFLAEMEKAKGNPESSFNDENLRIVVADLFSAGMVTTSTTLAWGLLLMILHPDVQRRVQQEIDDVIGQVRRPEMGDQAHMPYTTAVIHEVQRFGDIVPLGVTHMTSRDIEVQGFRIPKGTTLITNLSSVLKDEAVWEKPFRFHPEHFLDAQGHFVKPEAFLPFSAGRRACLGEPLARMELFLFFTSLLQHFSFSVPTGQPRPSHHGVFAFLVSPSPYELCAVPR

Take `COc1ccc2nc(N)sc2c1`: the Potency entry in [1], in [2], in [3], in test [4], in test [5] and in test [7] was “inactive” in each case. For the same molecule, the Potency entry in test [8], in test [9], in test [10] and in [11] was “inactive” throughout. Also, the molecule was classed as inactive in test [6]. Besides, the Potency in test [12] is 10 µM (active) and 63.3 µM (active); in test [13], 39.9 µM (active) and 71 µM (active); in test [14] it was 39.9 µM (active).

As for `C=C1C[C@H]2[C@@H]3C=C(C)C4=CC(=O)CC[C@]4(C)[C@H]3CC[C@]2(C)[C@@]1(OC(C)=O)C(C)=O`, the Potency entry in test [1], in [4], in test [5], in [15], in [16] and in test [7] was “inactive” in each case. For the same molecule, the Potency result in [8], in [11], in test [17], in test [18] and in [12] was “inactive” in each case. Besides, the molecule was called inactive in test [6]. In addition, the Potency is 28.9 µM (active) and 9.77 µM (active) in test [13]; 22.9 µM (active) and 17.4 µM (active) in test [14].

`O=C(CCCN1CCC(O)(c2ccc(Cl)cc2)CC1)c1ccc(F)cc1`: the Potency result in test [2], in test [3], in test [4], in test [5], in [16] and in test [10] was “inactive” each time. Moreover, in test [6], the molecule was called inactive. The Potency in test [7] was 27.3 µM (active) and 23.7 µM (active); in [8], 54.5 µM (active) and inactive; in [9], 61.1 µM (active) and inactive; in test [11], 48.6 µM (active) and inactive.

With `C[C@]12CC[C@@H]3c4ccc(O)cc4CC[C@H]3[C@@H]1CC[C@@H]2O`, the Potency result in [4], in test [5], in [16], in [7], in test [11] and in test [14] was “inactive” throughout. For the same molecule, the call in test [6] was inactive. Moreover, the Potency in test [9] is 61 µM (active) and 61.1 µM (active); in test [12] it was 8.92 µM (active) and inactive; in [13], 7.95 µM (active) and 5.64 µM (active).

For the molecule `CN(C)CCCN1c2ccccc2Sc2ccc(Cl)cc21`, the Potency in test [1] is 43.3 µM (active) and 21.1 µM (active); in test [2] it was 27.3 µM (active) and 29.8 µM (active); in test [3] it was 30.6 µM (active) and 23.7 µM (active); in [7], 27.3 µM (active) and 26.6 µM (active); in test [9], 54.5 µM (active) and 29.8 µM (active); in test [11] it was 61.1 µM (active) and 29.8 µM (active). Moreover, the Potency entry in [4], in test [5] and in test [16] was “inactive” each time. Also, in [6], the molecule was called inactive.

`c1ccc2c(c1)ccc1cc3c(ccc4ccccc43)cc12`: the Potency result in test [1], in [2], in test [3], in test [4], in test [5] and in test [16] was “inactive” in each case. For the same molecule, the Potency entry in [7], in test [9], in test [10], in test [11], in [12] and in [13] was “inactive” throughout. Besides, in [14], the Potency result is “inactive”. In addition, the call in test [6] was inactive. In addition, the Potency in [19] is 3.03 µM (active) and 1.71 µM (active).

As to `CCCN1C=CN(C)C1`, the Potency entry in test [1], in test [2], in test [3], in [4], in test [5] and in test [7] was “inactive” throughout. Further, the Potency entry in [8], in test [9], in test [10], in test [11], in test [19] and in test [12] was “inactive” throughout. For the same molecule, the Potency entry in [13] and in test [14] was “inactive” throughout. For the same molecule, the molecule was classed as inactive in [6].

Consider `CC(=O)[C@H]1CC[C@H]2[C@@H]3CC=C4C[C@@H](O)CC[C@]4(C)[C@H]3CC[C@]12C`, for which the Potency entry in test [1], in test [2], in [3], in test [4], in [5] and in test [7] was “inactive” throughout. Also, the Potency result in test [9], in test [10], in test [11], in test [17], in [18] and in test [12] was “inactive” each time. The Potency result in test [13] was “inactive”. Further, the call in test [6] was inactive. The Potency in [19] was 24.3 µM (active) and 23.7 µM (active).

On to `C=C[Si](OCCOC)(OCCOC)OCCOC`, for which the Potency entry in test [1], in [2], in test [3], in [4], in [5] and in test [7] was “inactive” throughout. Further, the Potency result in test [8], in [9], in test [10], in test [11], in [19] and in [13] was “inactive” throughout. Also, the Potency entry in test [14] was “inactive”. Besides, in test [6], the molecule was classed as inactive. Besides, in [12], the Potency was 28.4 µM (active) and inactive.
